The text below walks through data of PubChem BioAssay (Tox21).

A short description of assay [1]: qHTS assay to identify aromatase inhibitors - cell viability counter screen (AID 743084).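 Note: cells stimulated with testosterone during compound exposure; nearly all actives have a fitted effect of over 55% in size.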
Assay [2] addresses Aryl hydrocarbon receptor (Homo sapiens) (UniProt P35869). Put plainly: qHTS assay to identify small molecule that activate the aryl hydrocarbon receptor (AhR) signaling pathway (AID 743085).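 Note: HG2L7.5c1 human HepG2 liver cells with stably integrated DRE-driven firefly reporter; series mostly up to about 70 µM; nearly all actives have a fitted effect of over 15% in size.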 The method in brief: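 Steps: seed HepG2-AhR-luc cells; allow 5 h at 37C; pin-transfer test compound or vehicle; incubate 24 h at 37C; add viability dye (30 min, 37C) and read fluorescence; add luciferase substrate (30 min, RT) and read luminescence.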

A short description of assay [3]: qHTS assay to identify small molecule that activate the aryl hydrocarbon receptor (AhR) signaling pathway - cell viability counter screen (AID 743086). Note: series mostly up to about 70 µM; nearly all actives have a fitted effect of over 45% in size. In outline: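 Cytotoxicity counter screen: CellTiter-Fluor signal (30 min, 37 C) in 4000 HepG2 cells/well carrying the DRE-luciferase reporter, following 24 h compound exposure at 37 C.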
Assay [4] has as its target Peroxisome proliferator-activated receptor gamma (Homo sapiens) (UniProt P37231). Put plainly: qHTS assay to identify small molecule agonists of the peroxisome proliferator-activated receptor gamma (PPARg) signaling pathway (AID 743094; active = well fitted activation curve with a large enough effect in the signal ratio in the repeat runs, not every such curve was filed as active; the % refers to the signal ratio). The method in brief: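 Beta-lactamase FRET fluorescence was the read-out after a 1 h room-temperature substrate step, following 17 h compound treatment at 37C of HEK293H cells expressing a UAS-driven bla reporter responsive to PPARg.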

Assay [5] shares this target. Description: qHTS assay to identify small molecule antagonists of the peroxisome proliferator-activated receptor gamma (PPARg) signaling pathway (AID 743191; calls by dose curve; note: series mostly up to about 63 µM; nearly all actives have a fitted effect of over 30% in size). The method in brief:
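Beta-lactamase reporter under UAS control in HEK293H PPARg-bla cells; compound treatment 17 h at 37C. Read-out: fluorescence intensity after 1 h room-temperature incubation with LiveBLAzer B/G FRET substrate.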

Assay [6] is described as follows: qHTS assay to identify small molecule antagonists of the peroxisome proliferator-activated receptor gamma (PPARg) signaling pathway - cell viability counter screen (AID 743194). Note: nearly all actives have a fitted effect of over 55% in size. In outline: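 Viability was measured as CellTiter-Glo luminescence in GeneBLAzer PPARg UAS-bla HEK293H cells. These cells had been exposed 17 h at 37 C to compounds together with rosiglitazone at 50 nM final, with the beta-lactamase readout taken in the same wells.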

Assay [7] in a line: qHTS assay for small molecule agonists of the antioxidant response element (ARE) signaling pathway (AID 743202; active = well fitted activation curve with a large enough effect in the signal ratio in the repeat runs, not every such curve was filed as active; the % refers to the signal ratio). The method in brief: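 Quantitative high-throughput format in HepG2 cells bearing an integrated ARE-beta-lactamase reporter. Compound exposure lasted 16 h at 37 C, and fluorescence was read 2 h after adding LiveBLAzer B/G substrate at room temperature.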
Assay [8] is described as follows: qHTS assay for small molecule agonists of the antioxidant response element (ARE) signaling pathway - cell viability counter screen (AID 743203; calls by dose curve; note: nearly all actives have a fitted effect of over 55% in size). In outline: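 HepG2 cells carrying ARE-driven beta-lactamase; 2,000 cells/well; 5 hrs plating; compound pinned from DMSO; 16 hrs 37C/5% CO2; CellTiter-Glo added; 30 min RT; luminescence.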
Assay [9] in a line: qHTS assay for small molecule activators of the heat shock response signaling pathway - cell viability counter screen (AID 743209). Note: nearly all actives have a fitted effect of over 50% in size. Note: potency is the fitted concentration of half-maximal effect. The method in brief:
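Luminescence from CellTiter-Glo, added after the beta-lactamase FRET read, gave the viability signal. Cells were HSE-bla HeLa treated with DMSO-dissolved compounds for 5 h at 37 C following overnight plating.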

The nature of assay [10]: qHTS assay for small molecule activators of the heat shock response signaling pathway (AID 743210; active = well fitted activation curve with a large enough effect in the signal ratio in the repeat runs, with a control signal flat, not every such curve was filed as active; the % refers to the signal ratio;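 note: HeLa cells with beta-lactamase reporter driven by heat shock elements; series mostly up to about 63 µM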). In outline: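 HeLa HSE-bla cells, overnight plating; cpd in DMSO 5 h, 37 C; LiveBLAzer B/G FRET substrate 2.5 h RT; fluorescence intensity read.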
Assay [11] in a line: qHTS assay to identify small molecule agonists of the peroxisome proliferator-activated receptor delta (PPARd) signaling pathway - cell viability counter screen (AID 743211). Note: nearly all actives have a fitted effect of over 55% in size. In outline:
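Viability of GeneBLAzer PPARd UAS-bla HEK293H cells was assessed after 17 h compound incubation at 37C, using CellTiter-Glo reagent added after the reporter read and luminescence recorded 30 min later.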

Assay [12] has as its target Peroxisome proliferator-activated receptor delta (Homo sapiens) (UniProt Q03181). Put plainly: qHTS assay to identify small molecule agonists of the peroxisome proliferator-activated receptor delta (PPARd) signaling pathway (AID 743212; calls by dose curve). The method in brief: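 HEK293H PPARd-bla cells; 5 h preincubation 37 C/5% CO2; compound (DMSO) 37 C; LiveBLAzer B/G FRET substrate 2 h RT; fluorescence intensity.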

Assay [13] is described as follows: qHTS assay to identify small molecule antagonists of the peroxisome proliferator-activated receptor delta (PPARd) signaling pathway - cell viability counter screen (AID 743213). Note: nearly all actives have a fitted effect of over 50% in size. The method in brief: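 Luminescence from CellTiter-Glo, added after the bla read and incubated 30 min at room temperature, gives viability of HEK293H PPARd-bla cells exposed to compounds for 17 h at 37 C with 300 nM L165041.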

The target of assay [14] is Peroxisome proliferator-activated receptor delta (Homo sapiens) (UniProt Q03181). Description: qHTS assay to identify small molecule antagonists of the peroxisome proliferator-activated receptor delta (PPARd) signaling pathway (AID 743215; active = well fitted inhibition curve with a large enough effect in the signal ratio in the repeat runs, not every such curve was filed as active; the % refers to the signal ratio;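 note: cells stimulated with agonist L165041 at 300 nM final during compound exposure; series mostly up to about 62 µM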). In outline:
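Read-out is beta-lactamase FRET fluorescence, measured 2 h after substrate addition at room temperature. Beforehand, UAS-bla HEK293H cells carrying the PPARd reporter were exposed to compounds with L165041 at 300 nM final for 17 h at 37 C.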

Assay [15] in a line: qHTS assay to identify small molecule agonists of the farnesoid-X-receptor (FXR) signaling pathway - cell viability counter screen (AID 743218). Note: nearly all actives have a fitted effect of over 45% in size. In outline: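 HEK 293T FXR-bla cells; 5 h pre-incubation, 16 h compound exposure at 37 C; LiveBLAzer substrate 2 h RT, then CellTiter-Glo 30 min RT, luminescence.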
The nature of assay [16]: qHTS assay to identify small molecule antagonists of the farnesoid-X-receptor (FXR) signaling pathway - cell viability counter screen (AID 743221; active = well fitted cell-killing curve with a large enough effect in the repeat runs, not every such curve was filed as active; note: nearly all actives have a fitted effect of over 50% in size). In outline: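 Quantitative HTS of the Tox21 10K library run in parallel with the beta-lactamase reporter read. HEK 293T cells carrying a UAS-driven bla reporter got compound and 50 uM CDCA (final) for 16 h; ATP-based luminescence followed.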

In assay [17] the target is Vitamin D3 receptor (Homo sapiens) (UniProt P11473). Description: qHTS assay to identify small molecule agonists of the vitamin D receptor (VDR) signaling pathway (AID 743222; calls by dose curve). In outline:
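VDR-bla cells, 2,000/well; 4 h preincubation 37C; cpd (DMSO) 16 h; LiveBLAzer B/G substrate 2 h RT; fluorescence intensity read.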

The target is the same in assay [18]. Put plainly: qHTS assay to identify small molecule antagonists of the vitamin D receptor (VDR) signaling pathway (AID 743223; active = well fitted inhibition curve with a large enough effect in the signal ratio in the repeat runs, not every such curve was filed as active; the % refers to the signal ratio). In outline: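 Fluorescence from LiveBLAzer B/G FRET substrate, read after 2 h at room temperature, reflects beta-lactamase reporter activity in VDR-bla cells treated 16 h at 37C with compounds and agonist 1alpha,25-dihydroxyvitamin D3 (3 nM final).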

Assay [19] addresses Bile acid receptor (Homo sapiens) (UniProt Q96RI1). Put plainly: qHTS assay to identify small molecule antagonists of the farnesoid-X-receptor (FXR) signaling pathway (AID 743217; active = well fitted inhibition curve with a large enough effect in the signal ratio in the repeat runs, not every such curve was filed as active; the % refers to the signal ratio). In outline:
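HEK 293T FXR-UAS-bla, 5000 cells/well; compound + CDCA 50 uM final; 16 h, 37 °C; B/G FRET substrate 2 h RT; fluorescence.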

Assay [20] has the same target. Description: qHTS assay to identify small molecule agonists of the farnesoid-X-receptor (FXR) signaling pathway (AID 743220; active = well fitted activation curve with a large enough effect in the signal ratio in the repeat runs, not every such curve was filed as active; the % refers to the signal ratio). In outline: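 Beta-lactamase reporter under UAS control in GeneBLAzer FXR HEK 293T cells (5000/well) measured with LiveBLAzer FRET substrate after 2 h at room temperature. Compound exposure lasted 16 h at 37C.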

SMILES strings stand for the structures. Inconclusive results are not listed. Activity calls are given as the source filed them. Unless noted, calls come from the whole dose curve; as a rule, active = well fitted curve in the direction sought with a large enough effect in the repeat runs; inconclusive = weak or mixed curves; inactive = no such curve, though single readings can be large; an effect the other way counts as inactive or inconclusive.

Sequence of Peroxisome proliferator-activated receptor delta (Homo sapiens) (Q03181 whole entry, looked up): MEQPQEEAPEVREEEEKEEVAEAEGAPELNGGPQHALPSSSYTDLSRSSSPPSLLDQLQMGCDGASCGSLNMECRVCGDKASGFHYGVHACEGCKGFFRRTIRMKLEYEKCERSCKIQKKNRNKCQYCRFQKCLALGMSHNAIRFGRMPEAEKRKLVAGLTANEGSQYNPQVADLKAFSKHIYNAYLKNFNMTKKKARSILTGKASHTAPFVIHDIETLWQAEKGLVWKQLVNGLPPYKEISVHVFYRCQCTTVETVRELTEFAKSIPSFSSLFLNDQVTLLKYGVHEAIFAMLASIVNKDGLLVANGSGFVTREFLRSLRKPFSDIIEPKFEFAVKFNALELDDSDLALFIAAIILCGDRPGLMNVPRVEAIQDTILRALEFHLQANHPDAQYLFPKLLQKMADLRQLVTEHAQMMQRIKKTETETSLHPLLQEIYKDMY
Sequence of Bile acid receptor (Homo sapiens) (Q96RI1 whole entry, looked up): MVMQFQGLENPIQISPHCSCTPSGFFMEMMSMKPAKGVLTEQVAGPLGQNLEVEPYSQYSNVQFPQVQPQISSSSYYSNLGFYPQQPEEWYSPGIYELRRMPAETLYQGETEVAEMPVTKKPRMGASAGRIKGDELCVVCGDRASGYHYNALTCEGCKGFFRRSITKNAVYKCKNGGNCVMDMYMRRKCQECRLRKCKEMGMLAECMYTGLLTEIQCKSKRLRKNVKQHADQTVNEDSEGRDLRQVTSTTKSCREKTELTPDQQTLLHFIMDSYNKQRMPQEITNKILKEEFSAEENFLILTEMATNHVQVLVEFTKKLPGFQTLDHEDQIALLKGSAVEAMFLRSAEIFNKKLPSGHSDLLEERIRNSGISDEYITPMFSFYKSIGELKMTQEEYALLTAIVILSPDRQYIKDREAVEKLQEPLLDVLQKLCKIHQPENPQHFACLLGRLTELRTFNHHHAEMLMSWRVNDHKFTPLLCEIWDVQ
Sequence of Vitamin D3 receptor (Homo sapiens) (P11473 whole entry, looked up): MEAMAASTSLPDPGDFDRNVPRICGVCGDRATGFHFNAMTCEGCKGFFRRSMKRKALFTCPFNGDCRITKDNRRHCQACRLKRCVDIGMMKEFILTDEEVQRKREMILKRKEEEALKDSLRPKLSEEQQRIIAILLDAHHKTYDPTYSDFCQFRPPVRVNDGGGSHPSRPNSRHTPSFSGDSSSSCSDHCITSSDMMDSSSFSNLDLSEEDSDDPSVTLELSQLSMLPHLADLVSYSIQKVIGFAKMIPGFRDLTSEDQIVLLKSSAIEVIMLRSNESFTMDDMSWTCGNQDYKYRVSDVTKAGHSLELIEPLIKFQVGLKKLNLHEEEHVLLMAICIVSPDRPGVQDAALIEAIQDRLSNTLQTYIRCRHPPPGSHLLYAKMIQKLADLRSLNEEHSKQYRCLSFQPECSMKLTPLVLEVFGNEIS
Sequence of Peroxisome proliferator-activated receptor gamma (Homo sapiens) (P37231 whole entry, looked up): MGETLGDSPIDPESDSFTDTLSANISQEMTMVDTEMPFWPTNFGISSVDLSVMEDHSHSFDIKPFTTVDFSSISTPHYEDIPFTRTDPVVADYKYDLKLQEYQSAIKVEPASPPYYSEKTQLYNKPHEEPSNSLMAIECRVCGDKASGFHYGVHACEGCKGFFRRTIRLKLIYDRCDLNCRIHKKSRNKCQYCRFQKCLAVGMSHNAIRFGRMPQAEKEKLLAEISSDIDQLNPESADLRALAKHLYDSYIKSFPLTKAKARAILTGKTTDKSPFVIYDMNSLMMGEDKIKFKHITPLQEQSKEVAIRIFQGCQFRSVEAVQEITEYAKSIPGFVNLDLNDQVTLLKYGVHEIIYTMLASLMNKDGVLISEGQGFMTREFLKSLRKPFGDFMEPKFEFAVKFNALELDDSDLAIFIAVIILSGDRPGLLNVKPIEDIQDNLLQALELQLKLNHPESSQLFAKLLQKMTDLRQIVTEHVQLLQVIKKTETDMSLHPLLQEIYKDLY
Sequence of Aryl hydrocarbon receptor (Homo sapiens) (P35869 whole entry, looked up): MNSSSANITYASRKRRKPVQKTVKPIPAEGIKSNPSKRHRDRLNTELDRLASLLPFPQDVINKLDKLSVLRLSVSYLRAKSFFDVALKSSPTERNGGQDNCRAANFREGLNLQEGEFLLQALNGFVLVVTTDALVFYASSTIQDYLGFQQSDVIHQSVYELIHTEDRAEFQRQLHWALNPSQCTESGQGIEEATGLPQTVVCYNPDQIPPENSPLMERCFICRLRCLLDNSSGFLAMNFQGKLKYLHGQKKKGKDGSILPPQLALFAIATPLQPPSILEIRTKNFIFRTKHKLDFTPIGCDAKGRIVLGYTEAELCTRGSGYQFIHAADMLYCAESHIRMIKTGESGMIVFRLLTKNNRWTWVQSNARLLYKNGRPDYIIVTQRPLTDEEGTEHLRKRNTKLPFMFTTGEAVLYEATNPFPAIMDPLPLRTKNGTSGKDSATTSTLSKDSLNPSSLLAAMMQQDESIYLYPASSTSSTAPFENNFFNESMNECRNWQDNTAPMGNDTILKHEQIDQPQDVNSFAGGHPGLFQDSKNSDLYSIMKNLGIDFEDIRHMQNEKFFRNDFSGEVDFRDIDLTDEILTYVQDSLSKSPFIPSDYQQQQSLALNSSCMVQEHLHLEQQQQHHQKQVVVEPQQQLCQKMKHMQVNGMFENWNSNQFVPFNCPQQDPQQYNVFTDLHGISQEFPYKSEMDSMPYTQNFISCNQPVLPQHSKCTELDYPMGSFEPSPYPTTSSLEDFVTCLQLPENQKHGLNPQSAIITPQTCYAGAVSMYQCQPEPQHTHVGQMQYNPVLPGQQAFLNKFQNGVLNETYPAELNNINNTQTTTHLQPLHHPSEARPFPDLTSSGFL

On to `COCC(=O)O`, for which the Potency entry in assay [1], in assay [2], in [3], in assay [5], in assay [6] and in assay [7] was “inactive” in each case. Also, the Potency entry in assay [8], in assay [9], in [11], in [13], in [15] and in assay [16] was “inactive” in each case. Also, the Potency entry in assay [17] and in assay [18] was “inactive” each time. Further, the compound was classed as inactive in [4], in assay [10], in [12] and in assay [14].
As to `O=C(Oc1ccccc1)c1ccc(O)cc1`, the Potency result in [1], in [2], in assay [3], in assay [5], in [6] and in assay [7] was “inactive” each time. The Potency entry in assay [8], in assay [9], in [11], in assay [13], in assay [15] and in assay [16] was “inactive” each time. For the same compound, the Potency entry in [17] and in [18] was “inactive” each time. Moreover, the compound was classed as inactive in assay [4], in assay [10] and in assay [12].
Regarding `O=S(=O)(Oc1ccc(Cl)cc1Cl)c1ccccc1`, the Potency entry in assay [1], in assay [2], in assay [3], in assay [5], in [6] and in [7] was “inactive” throughout. Also, the Potency entry in assay [8], in [9], in assay [11], in assay [13], in assay [15] and in assay [16] was “inactive” in each case. For the same compound, the Potency entry in assay [17] and in assay [18] was “inactive” throughout. Also, the compound was called inactive in [4], in [10], in [12] and in assay [14].
Turning to `OC[C@@H](O)[C@H](O)[C@H](O)[C@@H](O)CO`, the Potency entry in assay [1], in [2], in [3], in [5], in assay [6] and in assay [7] was “inactive” throughout. The Potency entry in [8], in assay [9], in assay [11], in assay [13], in assay [15] and in [16] was “inactive” each time. Besides, the Potency entry in assay [17] and in [18] was “inactive” in each case. In addition, the result in [4] and in assay [10] was inactive.
In the case of `COC(=O)c1ccc(C(=O)OC)cc1`, the Potency result in assay [1], in assay [2], in assay [3], in assay [5], in [6] and in assay [7] was “inactive” each time. The Potency result in [8], in assay [9], in assay [11], in [13], in [15] and in assay [16] was “inactive” throughout. Besides, the Potency result in assay [17] and in assay [18] was “inactive” each time. For the same compound, in assay [4], the call was inactive.
Turning to `CCCCCCCCC`, the Potency entry in assay [1], in assay [2], in assay [3], in [5], in assay [6] and in assay [7] was “inactive” throughout. In addition, the Potency entry in [8], in [9], in [11], in assay [13], in assay [15] and in [16] was “inactive” in each case. The Potency result in assay [17] and in [18] was “inactive” each time. The result in assay [4], in assay [10], in [12] and in [14] was inactive.
`C=C(C)C(=O)OCC(CC)(COC(=O)C(=C)C)COC(=O)C(=C)C`: the Potency entry in assay [1], in [2], in assay [3], in [5], in assay [6] and in [7] was “inactive” throughout. The Potency entry in assay [8], in assay [11], in assay [13], in assay [15] and in assay [16] was “inactive” in each case. For the same compound, the result in assay [4], in assay [12], in [14], in assay [19] and in [20] was inactive. Further, the Potency in [9] is 12.1 µM (active).
With `CCCCC(CC)COC(C)=O` (configuration not stated), the Potency result in assay [1], in [2], in assay [3], in assay [5], in assay [6] and in assay [7] was “inactive” each time. In addition, the Potency result in assay [8], in [9], in assay [11], in assay [13], in [15] and in assay [16] was “inactive” each time. In addition, the Potency entry in assay [17] and in assay [18] was “inactive” in each case. For the same compound, the outcome in assay [4], in assay [10], in [12] and in assay [14] was inactive.
